# In PubChem BioAssay AID2071 (Sanford-Burnham Center for Chemical Genomics, 2009):
# In all, about 280,000 compounds went through this assay and about 1,700 (0.61%) were called active. No stated cut-off is given here; in the data, active means inhibition mostly above about 24% (no sharp cut-off); inactive means mostly below about 32%. Only a selection was taken, and actives are over-represented in it overall.
# Assay: NALP1 inflammasome inhibitors in reconstituted yeast, colorimetric, S. cerevisiae, triplicate retest (AID 2071)
# Settings: S. cerevisiae NALP1/ASC/caspase-1 growth, X-gal OD620, 72 h, stronger effect = higher value
compound,measurement,setting,value
CNS(=O)(=O)c1ccc(NC(=O)Nc2ccc3c(c2)OCO3)cc1,inhibition,at 10 µM unless noted,-4.3% (inactive)
COc1ccc(S(=O)(=O)Nc2ccc(S(=O)(=O)N3CCCCC3)cc2)cc1OC,inhibition,at 10 µM unless noted,22.8% (inactive)
COc1ccc(S(=O)(=O)Nc2ccc3c(c2)OCO3)cc1Cl,inhibition,at 10 µM unless noted,27.9% (active)
Cc1cc(N=Nc2ccc3ccccc3c2)ccc1O,inhibition,at 10 µM unless noted,1.2% (inactive)
CC[C@]1(c2ccccc2OC)C(=O)N(C(=O)OC)N1C(=O)OC,inhibition,at 10 µM unless noted,34.1% (inactive)
CCOC(=O)C1(Cc2ccccc2C)CCCN(C(=O)CN2C(=O)CSC2=O)C1 (configuration not stated),inhibition,at 10 µM unless noted,20% (inactive)
O=C(NC(=S)N1CCCCC1c1cccnc1)c1ccccc1 (configuration not stated),inhibition,at 10 µM unless noted,-18% (inactive)
CCn1c(=N)n(CC(=O)c2cccc(OC)c2)c2ccccc21,inhibition,at 10 µM unless noted,31.5% (active)
COc1ccc2cc(C(=O)O)n(CC(=O)c3ccccc3)c2c1,inhibition,at 10 µM unless noted,14% (inactive)
CCCn1c(=N)n(CC(=O)c2ccc(Cl)c(Cl)c2)c2ccccc21,inhibition,at 10 µM unless noted,23.1% (inactive)
O=C(Nc1cccc2c1CCCC2)C1CCN(C(=O)NC2CCCCC2)CC1,inhibition,at 10 µM unless noted,-14.2% (inactive)
Cc1cccc(NC(=O)C2CCN(C(=O)NC3CCCCC3)CC2)c1,inhibition,at 10 µM unless noted,3.7% (inactive)
Cc1ccccc1NC(=O)C1CCN(C(=O)NC2CCCCC2)CC1,inhibition,at 10 µM unless noted,40.8% (active)
O=S(=O)(Oc1ccccc1C(=S)N1CCOCC1)c1ccc(Cl)cc1,inhibition,at 10 µM unless noted,1.2% (inactive)
Cc1ccc(OCc2cc(C(=O)N(C)CCn3ccnc3C)no2)cc1C,inhibition,at 10 µM unless noted,5.1% (inactive)
COc1ccc(N2C(=O)CNC2=S)cc1,inhibition,at 10 µM unless noted,-21.9% (inactive)
O=C1CSC(=S)N1c1ccc(Cl)c(Cl)c1,inhibition,at 10 µM unless noted,44.2% (active)
CCOc1cccc(/C=N/N2C(=O)CSC2=S)c1O,inhibition,at 10 µM unless noted,-14.2% (inactive)
CC(C)N1C(=S)SC(C)(C)C1n1oc(=O)n(-c2ccc(Cl)c(Cl)c2)c1=O (configuration not stated),inhibition,at 10 µM unless noted,0.9% (inactive)
Cc1cc(=O)cc(C)n1-c1ccc(Cl)c(Cl)c1,inhibition,at 10 µM unless noted,-5.9% (inactive)
COc1ccc(CCN=C2SCC(=O)N2C)cc1OC,inhibition,at 10 µM unless noted,2.2% (inactive)
COc1cc(N2C(=O)CSC2=S)cc(OC)c1OC,inhibition,at 10 µM,52.7% (active)
same,inhibition,"triplicate retest, at 20 µM",57.6%
O=C1CSC(=S)N1c1ccc(O)cc1,inhibition,at 10 µM,76.7% (active)
same,inhibition,"triplicate retest, at 20 µM",95.9%
COc1cccc(C2SCC(=O)N2c2cccc(C)c2)c1OC (configuration not stated),inhibition,at 10 µM unless noted,9.2% (inactive)
Cc1cccc(Nc2nc(-c3ccccc3)cs2)n1,inhibition,at 10 µM unless noted,19.1% (inactive)
CCOc1ccccc1NC(=S)N1CCN(c2cccc(C)c2C)CC1,inhibition,at 10 µM unless noted,4.9% (inactive)
CC(C)c1ccc2oc(=O)cc(CN3CCN(Cc4ccccc4)CC3)c2c1,inhibition,at 10 µM unless noted,8.7% (inactive)
Cc1cc(Cl)nc(NC(=O)Nc2cccc(Cl)c2)n1,inhibition,at 10 µM unless noted,22.5% (inactive)
O=c1c(-c2cccc(Cl)c2)c[nH]n1-c1ccccc1,inhibition,at 10 µM unless noted,17% (inactive)
CCCn1c(C(C)Nc2nc(-c3ccc(C)cc3)cs2)nc2cc(Cl)c(N3CCCCC3)cc21 (configuration not stated),inhibition,at 10 µM unless noted,14.5% (inactive)
O=C(CSCc1ccccc1)Nc1ccccc1,inhibition,at 10 µM unless noted,8.9% (inactive)
Cn1c(CC(=O)Nc2ccccc2)nnc1SCC(=O)c1ccccc1,inhibition,at 10 µM unless noted,9.9% (inactive)
Cn1c(CSCC(=O)Nc2ccccc2)nnc1SCc1ccccc1,inhibition,at 10 µM unless noted,38.6% (active)
CCOC(=O)Nc1ccc2c(c1)N(C(=O)CCCl)c1ccccc1[S@]2=O,inhibition,at 10 µM unless noted,8.9% (inactive)
O=C(CCCN1C(=O)/C(=C/c2cccs2)SC1=S)Nc1ccc(O)cc1,inhibition,at 10 µM unless noted,5% (inactive)
Cc1cccc(C)c1NC(=O)C(c1ccccc1)N1CC(=O)Nc2ccccc21 (configuration not stated),inhibition,at 10 µM unless noted,19.2% (inactive)
Cc1cccc(C)c1NC(=O)N1CC(C)OC(C)C1 (configuration not stated),inhibition,at 10 µM unless noted,5.2% (inactive)
Cc1cccc(C)c1NC(=O)C(Cl)C(=O)c1ccccc1 (configuration not stated),inhibition,at 10 µM,50.4% (active)
same,inhibition,"triplicate retest, at 20 µM",80.1%
CCc1ccc(NC(=O)COC(=O)c2cccs2)cc1,inhibition,at 10 µM unless noted,8.1% (inactive)
Cc1nc2cc(NC(=O)NC3CC3)ccc2n1C,inhibition,at 10 µM unless noted,29.1% (active)
Cc1nc2cc(NCc3cccs3)ccc2n1C,inhibition,at 10 µM unless noted,1.9% (inactive)
Cn1c(CCN2CCCCCC2)nc2cc(NC(=O)Nc3ccccc3)ccc21,inhibition,at 10 µM unless noted,19.6% (inactive)
CCCOC1CCCN(C(=O)c2cc(COc3cncc(Cl)c3)on2)C1 (configuration not stated),inhibition,at 10 µM unless noted,-85.7% (inactive)
Cc1ccc(C)c(N2CCN(C(=O)CCCCCn3c(=S)[nH]c4ccc(N5CCOCC5)cc4c3=O)CC2)c1,inhibition,at 10 µM unless noted,-12.8% (inactive)
CCOc1ccc(NC(=O)CCCCCN2C(=O)[C@@H]3Cc4ccccc4CN3C2=O)cc1,inhibition,at 10 µM unless noted,12.6% (inactive)
Cc1ccc(Cn2c(C)c3cnn(CC(=O)NCc4ccccn4)c(=O)c3c2C)cc1,inhibition,at 10 µM unless noted,-2.5% (inactive)
N#C/C(=C\c1ccccc1C(F)(F)F)C(=O)Nc1ccccc1F,inhibition,at 10 µM unless noted,40.5% (inactive)
Cc1[nH]c2ccccc2c1/C=C(/C#N)C(=O)NC(C)C,inhibition,at 10 µM unless noted,0.1% (inactive)
CNC(=O)/C(C#N)=C/c1c(F)cccc1Cl,inhibition,at 10 µM unless noted,46.8% (active)
N#Cc1ccc(C(=O)Nc2cccc3cccnc23)c(F)c1,inhibition,at 10 µM unless noted,40% (active)
O=C(Nc1cccc2cccnc12)c1cccc(Cl)c1,inhibition,at 10 µM unless noted,0.8% (inactive)
O=C(Nc1cccc2cccnc12)c1cccc(N2C(=O)CCC2=O)c1,inhibition,at 10 µM unless noted,15.2% (inactive)
O=Cc1c(Nc2ccccc2Cl)nc2ccccn2c1=O,inhibition,at 10 µM unless noted,13.8% (inactive)
Cc1ccc(CCn2c3c(c4ccccc42)CN(C)CC3)cn1,inhibition,at 10 µM unless noted,39.6% (active)
COc1cc(Br)c(-c2sc(Nc3ccccc3)n[n+]2-c2ccccc2)cc1OC,inhibition,at 10 µM unless noted,-1.9% (inactive)
Cc1ccccc1Nc1nc(-c2cccnc2)cs1,inhibition,at 10 µM unless noted,16.4% (inactive)
COc1nnc(-c2ccc(C)c(S(=O)(=O)N(C)C)c2)c2ccccc12,inhibition,at 10 µM unless noted,17.5% (inactive)
CCc1ccc(Nc2nnc(SCC(=O)c3ccc4c(c3)NC(=O)CO4)s2)cc1,inhibition,at 10 µM unless noted,39.5% (active)
CCCc1nc2ccccc2c(C(=O)OCC(=O)c2ccc3c(c2)NC(=O)CO3)c1CC,inhibition,at 10 µM unless noted,-1.4% (inactive)
Cc1ccc(Nc2nnc(SCC(=O)c3cc4ccccc4o3)s2)cc1C,inhibition,at 10 µM unless noted,5% (inactive)
COc1ccc(C(=O)/C=C/c2cccnc2)c(OC)c1,inhibition,at 10 µM unless noted,-90.5% (inactive)
COc1ccc(O)c(/C=N/N=C/c2cccc([N+](=O)[O-])c2)c1,inhibition,at 10 µM unless noted,14.9% (inactive)
Cc1ccc(O)c(CNc2nc3ccccc3[nH]2)c1,inhibition,at 10 µM unless noted,10.8% (inactive)
COCC1CCN(C(=O)C2CCC(=O)N(Cc3cccc(C(F)(F)F)c3)C2)CC1 (configuration not stated),inhibition,at 10 µM unless noted,2.8% (inactive)
